15 sequences from article PMC3218832 can be followed below.

Among the targets are RELARELA (p65 homodimer) (Homo sapiens, UniProt Q04206 1-307); p50p50 homodimer (Homo sapiens, UniProt P19838 7-356); RELB subunit;p50 subunit (Homo sapiens;Homo sapiens, UniProt Q01201;P19838 120-401;7-356).
What all share (assay): protein binding microarray; high values mean tight binding
What all share (settings): dsDNA, one strand shown

The target in the next experiment is T1, p52p52 homodimer (Homo sapiens, UniProt Q00653 4-332).
T1 sequence: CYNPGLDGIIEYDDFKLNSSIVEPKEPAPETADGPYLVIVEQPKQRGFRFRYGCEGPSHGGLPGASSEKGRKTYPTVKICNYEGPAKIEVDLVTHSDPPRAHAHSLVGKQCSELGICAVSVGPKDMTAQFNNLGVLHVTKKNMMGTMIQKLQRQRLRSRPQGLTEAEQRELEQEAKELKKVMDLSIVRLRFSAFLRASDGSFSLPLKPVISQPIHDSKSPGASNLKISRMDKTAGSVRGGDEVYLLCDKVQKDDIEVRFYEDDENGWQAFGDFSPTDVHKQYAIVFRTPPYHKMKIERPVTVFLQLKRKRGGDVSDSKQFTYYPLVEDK

The target of experiment [1] is RELA (p65) subunit of heterodimer;p50 subunit (Homo sapiens;Homo sapiens, UniProt Q04206;P19838 1-307;7-356).
The target of experiment [2] is RELA (p65) subunit of heterodimer;p52 subunit (Homo sapiens;Homo sapiens, UniProt Q04206;Q00653 1-307;4-332).
For the next experiment, the target named is T2, RELB subunit;p52 subunit (Homo sapiens;Homo sapiens, UniProt Q01201;Q00653 120-401;4-332).
T2 sequence 1: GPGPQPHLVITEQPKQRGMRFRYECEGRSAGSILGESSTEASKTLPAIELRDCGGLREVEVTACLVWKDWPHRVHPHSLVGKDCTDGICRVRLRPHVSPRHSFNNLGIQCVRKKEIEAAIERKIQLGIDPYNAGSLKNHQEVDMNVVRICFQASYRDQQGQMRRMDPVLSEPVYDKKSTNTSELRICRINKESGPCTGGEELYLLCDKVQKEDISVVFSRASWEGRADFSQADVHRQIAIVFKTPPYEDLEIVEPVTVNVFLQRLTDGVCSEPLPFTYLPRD
T2 sequence 2: T1 sequence

Experiment [3] has as its target C-Rel subunit;p50 subunit (Homo sapiens;Homo sapiens, UniProt Q04864;P19838 1-285;7-356).
Experiment [4] addresses T3, C-Rel subunit;p52 subunit (Homo sapiens;Homo sapiens, UniProt Q04864;Q00653 1-285;4-332).
T3 sequence 1: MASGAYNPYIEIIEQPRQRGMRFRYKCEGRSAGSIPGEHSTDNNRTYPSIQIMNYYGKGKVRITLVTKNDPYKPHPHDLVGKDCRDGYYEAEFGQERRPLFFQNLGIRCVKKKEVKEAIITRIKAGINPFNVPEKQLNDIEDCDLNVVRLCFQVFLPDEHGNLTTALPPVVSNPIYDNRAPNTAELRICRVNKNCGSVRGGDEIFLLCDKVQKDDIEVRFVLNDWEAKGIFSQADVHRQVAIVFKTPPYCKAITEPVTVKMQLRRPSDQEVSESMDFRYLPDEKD
T3 sequence 2: T1 sequence

p50p50 homodimer, sequence (P19838 7-356): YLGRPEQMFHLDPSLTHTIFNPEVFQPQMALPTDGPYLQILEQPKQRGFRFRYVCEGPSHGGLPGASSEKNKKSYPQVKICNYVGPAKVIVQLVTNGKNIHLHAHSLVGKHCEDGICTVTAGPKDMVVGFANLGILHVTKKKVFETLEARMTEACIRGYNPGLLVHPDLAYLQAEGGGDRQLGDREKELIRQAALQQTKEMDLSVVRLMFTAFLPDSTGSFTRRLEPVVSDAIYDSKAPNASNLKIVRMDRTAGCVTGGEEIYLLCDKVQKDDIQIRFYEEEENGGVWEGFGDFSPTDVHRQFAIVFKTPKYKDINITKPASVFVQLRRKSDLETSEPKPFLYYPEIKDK
RELARELA (p65 homodimer), sequence (Q04206 1-307): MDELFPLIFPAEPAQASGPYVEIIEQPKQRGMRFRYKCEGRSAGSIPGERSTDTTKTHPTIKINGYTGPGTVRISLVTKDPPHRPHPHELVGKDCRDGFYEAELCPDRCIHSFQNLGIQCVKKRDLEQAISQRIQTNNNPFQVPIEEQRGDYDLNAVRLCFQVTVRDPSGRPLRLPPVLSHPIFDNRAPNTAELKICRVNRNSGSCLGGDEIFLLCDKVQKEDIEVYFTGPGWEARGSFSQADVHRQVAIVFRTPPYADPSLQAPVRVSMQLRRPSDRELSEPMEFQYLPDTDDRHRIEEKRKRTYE
RELA (p65) subunit of heterodimer;p50 subunit, sequence (Q04206 1-307, chain 1 of 2): as the sequence (Q04206 1-307) above
RELA (p65) subunit of heterodimer;p50 subunit, sequence (P19838 7-356, chain 2 of 2): as the sequence (P19838 7-356) above

Consider CAGGGGACCCT, for which the binding signal with RELARELA (p65 homodimer) is -0.887 z-score; with p50p50 homodimer, 0.487 z-score; with p52p52 homodimer, 0.583 z-score; in [1], 0.0452 z-score; in experiment [2], 0.384 z-score; with RELB subunit;p50 subunit, 0.29 z-score. For the same sequence, the binding signal with RELB subunit;p52 subunit was 0.53 z-score; in experiment [3], -0.293 z-score; in experiment [4], -0.0494 z-score.

Take CAAGTGGCCCT: the binding signal with RELARELA (p65 homodimer) was -1.09 z-score; in the experiment with p50p50 homodimer it was -1.71 z-score; with p52p52 homodimer, -0.67 z-score; in [1] it was -0.961 z-score; in [2], -0.801 z-score; with RELB subunit;p50 subunit it was -0.596 z-score. The binding signal in the experiment with RELB subunit;p52 subunit is -0.32 z-score; in experiment [3], -1.14 z-score; in [4] it was -0.793 z-score.

With AGATATCTCCT, the binding signal with RELARELA (p65 homodimer) was -0.509 z-score; in the experiment with p50p50 homodimer, -1.24 z-score; in the experiment with p52p52 homodimer, -0.623 z-score; in [1] it was -0.927 z-score; in experiment [2], -1.03 z-score; with RELB subunit;p50 subunit, -1.19 z-score. Besides, the binding signal with RELB subunit;p52 subunit was -1.06 z-score; in experiment [3] it was -1.37 z-score; in [4], -0.83 z-score.

AGGTACGCCCC: the binding signal was -0.0324 z-score with RELARELA (p65 homodimer); 0.221 z-score with p50p50 homodimer; 0.402 z-score with p52p52 homodimer; 0.321 z-score in experiment [1]; 0.526 z-score in experiment [2]; 0.233 z-score with RELB subunit;p50 subunit. Besides, the binding signal is 0.441 z-score with RELB subunit;p52 subunit, 0.444 z-score in [3] and 0.674 z-score in experiment [4].

With AAGTATTCCCT, the binding signal with RELARELA (p65 homodimer) was found to be 0.729 z-score; with p50p50 homodimer, 0.846 z-score; with p52p52 homodimer, 0.794 z-score; in experiment [1], 0.606 z-score; in [2], 0.612 z-score; in the experiment with RELB subunit;p50 subunit, 0.683 z-score. Moreover, the binding signal came to 0.852 z-score with RELB subunit;p52 subunit, 0.812 z-score in experiment [3] and 0.523 z-score in experiment [4].

For CAGAGCACCCT, the binding signal is -0.924 z-score in the experiment with RELARELA (p65 homodimer); -0.392 z-score in the experiment with p50p50 homodimer; -0.306 z-score with p52p52 homodimer; -0.624 z-score in experiment [1]; -0.75 z-score in [2]; -0.474 z-score with RELB subunit;p50 subunit. The binding signal is -0.444 z-score with RELB subunit;p52 subunit, -1.15 z-score in experiment [3] and -0.736 z-score in experiment [4].

GGAAGGGCCCC: the binding signal in the experiment with RELARELA (p65 homodimer) is -0.533 z-score; with p50p50 homodimer, -0.314 z-score; with p52p52 homodimer it was -0.0891 z-score; in experiment [1], 0.16 z-score; in [2], 0.159 z-score; with RELB subunit;p50 subunit, -0.313 z-score. The binding signal with RELB subunit;p52 subunit is -0.107 z-score; in experiment [3], -0.00222 z-score; in experiment [4], 0.327 z-score.

Turning to CAGAGATTCCT, the binding signal was 0.143 z-score with RELARELA (p65 homodimer); -1.43 z-score with p50p50 homodimer; -0.492 z-score in the experiment with p52p52 homodimer; -0.806 z-score in experiment [1]; -0.992 z-score in experiment [2]; -1.16 z-score with RELB subunit;p50 subunit. For the same sequence, the binding signal with RELB subunit;p52 subunit was -1 z-score; in experiment [3], -0.64 z-score; in [4] it was -0.606 z-score.

AAAATTTTCCT: the binding signal in the experiment with RELARELA (p65 homodimer) was 1.75 z-score; with p50p50 homodimer, 0.214 z-score; with p52p52 homodimer it was 0.0641 z-score; in [1], 0.434 z-score; in experiment [2], 0.225 z-score; in the experiment with RELB subunit;p50 subunit, -0.311 z-score. The binding signal in the experiment with RELB subunit;p52 subunit is -0.176 z-score; in experiment [3], 0.47 z-score; in experiment [4] it was 0.322 z-score.

Consider CAGTGAGTCCC, for which the binding signal stood at 0.14 z-score in the experiment with RELARELA (p65 homodimer); 0.525 z-score with p50p50 homodimer; 0.308 z-score with p52p52 homodimer; 0.411 z-score in experiment [1]; 0.115 z-score in experiment [2]; 0.511 z-score with RELB subunit;p50 subunit. For the same sequence, the binding signal was 0.164 z-score with RELB subunit;p52 subunit, 0.393 z-score in experiment [3] and 0 z-score in experiment [4].

Turning to AAAGGAGTCCC, the binding signal with RELARELA (p65 homodimer) stood at 0.141 z-score; with p50p50 homodimer, 0.939 z-score; with p52p52 homodimer, 0.569 z-score; in experiment [1], 0.732 z-score; in experiment [2] it was 0.431 z-score; with RELB subunit;p50 subunit, 0.907 z-score. Moreover, the values for the binding signal (in the experiment with RELB subunit;p52 subunit; in experiment [3]; in experiment [4]) were 0.607 z-score, 0.81 z-score and 0.405 z-score, respectively.

On to CAAGTCACCCC, for which the binding signal with RELARELA (p65 homodimer) is -0.939 z-score; with p50p50 homodimer, -0.66 z-score; in the experiment with p52p52 homodimer it was -0.2 z-score; in experiment [1], -0.704 z-score; in experiment [2] it was -0.613 z-score; with RELB subunit;p50 subunit, -0.284 z-score. Moreover, the binding signal with RELB subunit;p52 subunit is -0.0361 z-score; in experiment [3], -0.183 z-score; in experiment [4], -0.366 z-score.

Turning to GAATACATCCT, the binding signal is -0.313 z-score in the experiment with RELARELA (p65 homodimer); -0.946 z-score with p50p50 homodimer; -0.677 z-score in the experiment with p52p52 homodimer; -0.816 z-score in experiment [1]; -0.805 z-score in experiment [2]; -0.977 z-score with RELB subunit;p50 subunit. Further, the binding signal with RELB subunit;p52 subunit is -0.824 z-score; in experiment [3] it was -1.36 z-score; in experiment [4] it was -0.87 z-score.

As to GGGGGGCCCCT, the binding signal was determined as 0.434 z-score in the experiment with RELARELA (p65 homodimer); 0.995 z-score with p50p50 homodimer; 1.67 z-score in the experiment with p52p52 homodimer; 1.67 z-score in experiment [1]; 1.86 z-score in experiment [2]; 1.23 z-score in the experiment with RELB subunit;p50 subunit. The figures for the binding signal (with RELB subunit;p52 subunit; in experiment [3]; in experiment [4]) were 1.45 z-score, 1.22 z-score and 1.71 z-score, respectively.

Consider AAGTTGTTCCT, for which the binding signal in the experiment with RELARELA (p65 homodimer) was -0.106 z-score; with p50p50 homodimer it was -1.19 z-score; with p52p52 homodimer it was -0.438 z-score; in [1], -0.58 z-score; in experiment [2], -0.753 z-score; with RELB subunit;p50 subunit, -0.971 z-score. In addition, the binding signal is -0.787 z-score in the experiment with RELB subunit;p52 subunit, -0.889 z-score in [3] and -0.685 z-score in [4].
